Assay results as given in PubChem BioAssay AID493113 (Johns Hopkins Ion Channel Center, 2011).
Results with a measured potency or affinity are listed apart.

target: Potassium voltage-gated channel subfamily KQT member 2 (Rattus norvegicus) (UniProt O88943); test: KCNQ2 channel activators, analog series, SAR follow-up, automated patch clamp, KCNQ2-CHO cells (AID 493113); conditions: automated patch clamp current potentiation; series mostly up to 30 µM; potentiation: at the top concentration
Sequence (O88943 whole entry, looked up): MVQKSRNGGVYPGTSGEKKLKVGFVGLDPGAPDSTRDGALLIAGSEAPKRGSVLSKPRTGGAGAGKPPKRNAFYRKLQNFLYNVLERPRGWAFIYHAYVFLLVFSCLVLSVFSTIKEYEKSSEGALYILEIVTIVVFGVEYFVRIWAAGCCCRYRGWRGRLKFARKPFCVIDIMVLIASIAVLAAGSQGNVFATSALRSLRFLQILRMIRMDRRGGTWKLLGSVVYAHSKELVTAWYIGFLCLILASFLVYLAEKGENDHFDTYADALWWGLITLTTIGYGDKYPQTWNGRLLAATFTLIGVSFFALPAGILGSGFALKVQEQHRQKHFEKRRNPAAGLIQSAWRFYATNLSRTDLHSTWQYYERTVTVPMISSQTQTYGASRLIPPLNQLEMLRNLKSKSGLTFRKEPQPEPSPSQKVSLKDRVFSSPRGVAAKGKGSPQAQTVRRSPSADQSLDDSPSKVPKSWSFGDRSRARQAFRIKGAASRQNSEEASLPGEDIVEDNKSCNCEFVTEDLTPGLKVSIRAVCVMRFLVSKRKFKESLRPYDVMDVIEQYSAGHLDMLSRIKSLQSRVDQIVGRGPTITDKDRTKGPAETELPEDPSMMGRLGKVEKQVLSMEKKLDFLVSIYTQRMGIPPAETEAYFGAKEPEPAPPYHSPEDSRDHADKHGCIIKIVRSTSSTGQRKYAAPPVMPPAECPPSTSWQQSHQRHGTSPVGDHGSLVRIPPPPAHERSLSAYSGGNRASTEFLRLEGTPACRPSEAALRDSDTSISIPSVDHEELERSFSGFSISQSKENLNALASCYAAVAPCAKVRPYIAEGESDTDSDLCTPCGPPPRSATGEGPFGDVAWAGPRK

potentiation, inactive:
Cc1cc(C)c(NC(=O)C23CC4CC(CC(C4)C2)C3)c(C)c1 41.6
CC(=O)Nc1c(C)cc(C)cc1C 103
O=C(Nc1ccc(C(F)(F)F)cc1)C1CC2CCC1C2 (configuration not stated) 18
Cc1cc(C)c(NC(=O)c2ccc(C(F)(F)F)cc2)c(C)c1 32.3
Cc1cc(C)c(NC(=O)c2ccccc2)c(C)c1 6.47
Cc1cc(C)c(NC(=O)c2cccc(C(F)(F)F)c2)c(C)c1 -47.8
Cc1ccc(C(=O)Nc2c(C)cc(C)cc2C)cc1 24.6
Cc1cc(C)cc(NC(=O)C2CC3CCC2C3)c1 (configuration not stated) 47.4
CCC(=O)Nc1c(C)cc(C)cc1C 79.7
Cc1cc(C)c(NC(=O)C23CCC(C)(C(=O)O2)C3(C)C)c(C)c1 (configuration not stated) -19.5
Cc1cc(C)c(NC(=O)c2ccc3ccccc3c2)c(C)c1 6.32
O=C(Nc1ccccn1)C1CC2CCC1C2 (configuration not stated) 32.3
Cc1cc(C)c(NC(=O)C(C)(C)C)c(C)c1 38.5
O=C(Nc1ccc(F)cc1)C1CC2CCC1C2 (configuration not stated) 61
Cc1cc(C)c(NC(=O)c2ccc(Cl)c(Cl)c2)c(C)c1 50.9
Cc1cc(C)c(NC(=O)c2cc(C(F)(F)F)cc(C(F)(F)F)c2)c(C)c1 -15.3
O=C(Nc1ccccc1)C1CC2CCC1C2 (configuration not stated) 136
